Measurements published in PubChem BioAssay.

test: mitochondrial membrane potential change in A549 cells, profiling panel, cell-based, JC-1 fluorescence, basal, 24 h, 100 nL (AID 1138); settings: higher = more signal;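 also: A549 lung adenocarcinoma cells under basal conditions with no added stimulus; test concentration not given here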

SMILES | z-score
CCOC(=O)C1=CC[C@@H](c2ccccc2)N(S(=O)(=O)c2ccc(C)cc2)[C@@H]1C#N | 0.215
C=CCN1C(=O)[C@]2(O[C@H](CCO)[C@@H]([Si](C)(C)c3ccc(OC)cc3)[C@@H]2C)c2cc(N3C(=O)c4ccccc4Oc4ccccc43)ccc21 | -1.36
C=CCOC(=O)[C@H]1[C@@H]2C(=O)O[C@@H](c3ccccc3)[C@@H](c3ccccc3)N2[C@@H](c2ccc(OCCOC(=O)[C@H]3C[C@H]4C(=O)NCC(=O)N4[C@H]3c3ccc(O)cc3)cc2)[C@]12C(=O)Nc1ccccc12 | -1.62
C=CCOC(=O)[C@H]1[C@@H]2C(=O)O[C@@H](c3ccccc3)[C@@H](c3ccccc3)N2[C@@H](c2ccc(OCCOC(=O)[C@@H]3C[C@@H]4C(=O)N[C@@H](Cc5ccccc5)C(=O)N4[C@@H]3c3ccc(O)cc3)cc2)[C@]12C(=O)Nc1ccc(I)cc12 | -1.28
CC(C)[Si](C#Cc1ccccc1)(O[C@H](c1ccccc1)c1cn(Cc2ccccc2)nn1)C(C)C | -0.485
O=C(NCCN1CCOCC1)[C@@H]1c2ccccc2C(=O)N(CC23CC4CC(CC(C4)C2)C3)[C@H]1c1ccc(CO)cc1 | 1.26
O=C1O[C@@H](c2ccccc2)[C@@H](c2ccccc2)N2[C@@H](c3ccccc3OCCO)[C@]3(C(=O)Nc4ccc(C#CC5(O)CCCCCC5)cc43)[C@@H](C(=O)N3CCCCCCC3)[C@H]12 | -1.1
CCOC(=O)C[C@H]1[C@H](OC(=O)c2ccc(-c3ccccc3)cc2)[C@@H](NC(=O)C2CCCCC2)c2cc(OCCCO)ccc2N1C(=O)Cc1ccc(OC)cc1 | 0.47
C=CCC(OC(C)=O)[C@@H]1[C@@H](N(Cc2cccc3ccccc23)C(=O)c2ccc(C)cc2)c2cc(OCCCO)ccc2N1C(=O)Cc1ccc2ccccc2c1 (stereo partly specified) | 1.62
COC(=O)C1(CC(C)C)C=C2C(=C(C)C(=O)C2C)CN1 (stereo unspecified) | 1.05
COC(=O)[C@@]1(Cc2ccc(F)cc2)[C@H]2c3cc(C(=O)N4CCCC4)n(C[C@H](O)CO)c3C[C@H]2CN1C(=O)c1ccccc1 | 0.226
COC(=O)C(CC#Cc1ccc2c(c1)[C@]1(C(=O)N2)[C@H](C(=O)NC[C@H](O)c2ccccc2)[C@H]2C(=O)O[C@H](c3ccccc3)[C@H](c3ccccc3)N2[C@@H]1c1ccc(O)cc1)C(=O)OC | -1.62
CC(C)c1ccc(NN2C(C(O)C3CCCCC3)C=CC3C(=O)N(c4ccccc4)C(=O)C32)cc1 (stereo unspecified) | 0.257
CN(C)C(=O)[C@]1(CCS(=O)(=O)c2ccccc2)N=C(c2ccc(OCCCO)cc2)O[C@@H]1c1ccccc1CN=[N+]=[N-] | -0.381
COc1ccc(C(=O)Nc2cccc(CN3C(=O)[C@]4(O[C@H](CC(=O)N(CCO)Cc5ccccc5)[C@@H]([Si](C)(C)c5ccc(OC)cc5)[C@@H]4C)c4ccccc43)c2)cc1 | -0.0253
C=CCNC(=O)[C@@H]1[C@H]2C(=O)O[C@H](c3ccccc3)[C@H](c3ccccc3)N2[C@H](c2ccc(O)cc2)[C@@]12C(=O)N(C(=O)OCCOC)c1ccc(C#CCC(C(=O)OC)C(=O)OC)cc12 | 0.556
C=CCNC(=O)[C@H]1[C@@H]2C(=O)O[C@@H](c3ccccc3)[C@@H](c3ccccc3)N2[C@@H](c2ccc(OCCO)cc2)[C@]12C(=O)N(C(=O)OCCOC)c1ccc(C#CCNC(N)=O)cc12 | -0.0216
COC(=O)[C@@]1(Cc2ccc(OC)cc2)[C@@H]2[C@@H](CC(=O)[C@H]2CC(=O)C(=O)N(C)C)CN1C(=O)c1ccccc1 | 0.257

SMILES | z-score
CC(C)N1C(=O)[C@@]2(Cc3ccccc31)c1ccccc1C(=O)N(Cc1ccccc1C(F)(F)F)[C@H]2c1ccc(CO)cc1 | -0.602
COc1ccc(C#Cc2ccc3c(c2)[C@]2(C(=O)N3)[C@H](c3ccccc3OCCO)N3[C@H](c4ccccc4)[C@H](c4ccccc4)OC(=O)[C@H]3[C@@H]2C(=O)NC[C@H](O)c2ccccc2)cc1 | -1.25
O=C1O[C@H](c2ccccc2)[C@H](c2ccccc2)N2[C@H]1[C@@H](C(=O)O)[C@]1(C(=O)Nc3ccccc31)[C@H]2c1ccc(OCCO)cc1 | 0.209
Cc1ccc(S[C@]2(C(=O)NCCN3CCOCC3)CC(=O)N(C(C)C)[C@@H]2c2ccc(CO)cc2I)cc1 | 1.94
COc1ccc([Si](C)(C)[C@H]2[C@H](CC(=O)N(CCO)Cc3ccccc3)O[C@@]3(C(=O)N(c4ccccc4)c4ccccc43)[C@@H]2C)cc1 | -0.23
CN1C(=O)C2C=CC(C(O)c3ccc(I)cc3)N(N(c3ccccc3)c3ccccc3)C2C1=O (stereo unspecified) | 1.74
C=CCC(OC(C)=O)[C@@H]1[C@@H](N(Cc2ccc(-c3ccccc3)cc2)C(=O)Cc2ccc(OC)cc2)c2cc(OCCCO)ccc2N1C(=O)Cc1ccc(OC)cc1 (stereo partly specified) | 0.462
Cc1ccc(S[C@]2(C(=O)NC(C)C)CC(=O)N(Cc3ccccc3)[C@@H]2c2ccc(CO)cc2)cc1 | 0.649
C=CCNC(=O)[C@H]1[C@@H]2C(=O)O[C@@H](c3ccccc3)[C@@H](c3ccccc3)N2[C@@H](c2ccc(OCCO)cc2)[C@]12C(=O)N(C(=O)OCCOC)c1ccc(C#CCC(C(=O)OC)C(=O)OC)cc12 | -0.933
CCCCCN1CC=CC23O[C@@H]4/C=C\CCCOC(=O)C4[C@H]2C(=O)N(CCO)[C@@H]3C1=O (stereo partly specified) | -0.953
CN1C2C=C(c3ccc(CO)cc3)C(C3C(=O)N(C(N)=O)C(=O)C32)C1C1CC1 (stereo unspecified) | -0.572
Cc1ccc(S(=O)(=O)N2[C@@H](c3ccccc3)C(C(=O)O)=C[C@H]2C(C)(C)C)cc1 | -1.04
C=C(C(=O)CC[C@@H](OC(=O)c1ccccc1-c1ccccc1C(=O)O)c1ccc(CO)o1)C(C)C | 0.475
COC(=O)[C@@]1(Cc2ccc(F)cc2)[C@@H]2C(=CC(=O)[C@H]2CC(=O)C(=O)N2CCCC2)CN1C(=O)c1ccccc1 | 0.711
COC(=O)C(CC#Cc1ccc2c(c1)[C@]1(C(=O)N2)[C@H](C(=O)N2CCCCCCC2)[C@H]2C(=O)O[C@H](c3ccccc3)[C@H](c3ccccc3)N2[C@@H]1c1ccc(OCCO)cc1)C(=O)OC | -0.949
C=CC[C@H](OC(=O)Nc1ccc(SC)cc1)c1ccc(O)c(F)c1 | -1.34
Cc1cccc([C@H]2C[C@H]3C(Br)=C[C@@]2(CO)C(=O)[C@]32CO2)c1 | -0.843
C=C(CCCC)C(=O)CC[C@H](OC(=O)c1ccccc1-c1ccccc1C(=O)O)c1cccc(OCCO)c1 | 0.15
